Laboratory results taken from the supplement of paper PMC10849652.
The full data set covers some 8,800 targets. This sample favours those with a hit. About 0.5% of all pairs of compound and target were hits.

Assays:
Test in all cases: log2 fold change, soluble protein after heating vs DMSO (PISA); higher = thermal stabilisation; K562 lysate, 10 uM; active = over 0.2 and 3.5 SD of the protein, either way, in both replicates (recomputed)
erlotinib = compound: C#Cc1cccc(Nc2ncnc3cc(OCCOC)c(OCCOC)cc23)c1 [erlotinib]
Method in brief: (§1)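 A 30 min treatment with 10 μM compound was applied to crude K562 extract at 1 mg/mL protein in PBS pH 7.4 with 1 mM MgCl2. Heating for 3 min spanned 48°C-58°C, after which aliquots were pooled, adjusted to 0.5% NP-40 at 4°C and spun at 21,000xg for 90 min. TMTpro 16plex LC-MS/MS of the supernatant, with channel sums equalised, gave values recorded as log-two fold change in thermal stability against solvent controls, from duplicates.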

[1] = compound: C/C(=N\NC(=O)C1=CC(=CC=C1)S(=O)(=O)N2CCOCC2)/C3=C(C=CC(=C3)Cl)O
Method in brief: as §1

[2] = compound: C1=CC(=CC=C1C2=NC3=C(N2)C=C(C=C3)C(=O)N)OC4=CC=C(C=C4)Cl
Method in brief: as §1

[3] = compound: C1=CC2=C(C=CC(=C2)/C=C\3/C(=O)NC(=NCC4=CC=CS4)S3)N=C1
Method in brief: as §1

[4] = compound: C1=CC2=NC=CN=C2C=C1/C=C/3\C(=O)NC(=O)S3
Method in brief: as §1

[5] = compound: C1=CC=C(C=C1)C2=NC(=C(N2)C3=CC=NC=C3)C4=CC(=C(C=C4)Cl)O
Method in brief: as §1

[6] = compound: C1=CC=C2C(=C1)C3=NNC4=CC=CC(=C43)C2=O
Method in brief: as §1

[7] = compound: C1CCN(C1)C(=O)NC2=CC=CC(=C2)NC3=NC=C(C(=N3)NCCC4=CN=CN4)Br
Method in brief: as §1

[8] = compound: C1CN(CCC1(CC2=CC=C(C=C2)Cl)N)C3=NC=NC4=C3C=CN4
Method in brief: as §1

IRAK-1-4 Inhibitor I = compound: C1COCCN1CCN2C3=CC=CC=C3N=C2NC(=O)C4=CC(=CC=C4)[N+](=O)[O-] [IRAK-1-4 Inhibitor I]
Method in brief: as §1

Measured: log2 fold change

NELFA (UniProt Q9H3P2)
inactive: erlotinib -0.04 | [1] -0.018 | [2] 0.002 | [3] 0.047 | [4] 0.007 | [5] 0.007 | [6] -0.009 | [7] 0.011 | [8] -0.001 | IRAK-1-4 Inhibitor I -0.017

NFATC1 (UniProt O95644)
UniProt O95644, sequence (O95644 whole entry, looked up): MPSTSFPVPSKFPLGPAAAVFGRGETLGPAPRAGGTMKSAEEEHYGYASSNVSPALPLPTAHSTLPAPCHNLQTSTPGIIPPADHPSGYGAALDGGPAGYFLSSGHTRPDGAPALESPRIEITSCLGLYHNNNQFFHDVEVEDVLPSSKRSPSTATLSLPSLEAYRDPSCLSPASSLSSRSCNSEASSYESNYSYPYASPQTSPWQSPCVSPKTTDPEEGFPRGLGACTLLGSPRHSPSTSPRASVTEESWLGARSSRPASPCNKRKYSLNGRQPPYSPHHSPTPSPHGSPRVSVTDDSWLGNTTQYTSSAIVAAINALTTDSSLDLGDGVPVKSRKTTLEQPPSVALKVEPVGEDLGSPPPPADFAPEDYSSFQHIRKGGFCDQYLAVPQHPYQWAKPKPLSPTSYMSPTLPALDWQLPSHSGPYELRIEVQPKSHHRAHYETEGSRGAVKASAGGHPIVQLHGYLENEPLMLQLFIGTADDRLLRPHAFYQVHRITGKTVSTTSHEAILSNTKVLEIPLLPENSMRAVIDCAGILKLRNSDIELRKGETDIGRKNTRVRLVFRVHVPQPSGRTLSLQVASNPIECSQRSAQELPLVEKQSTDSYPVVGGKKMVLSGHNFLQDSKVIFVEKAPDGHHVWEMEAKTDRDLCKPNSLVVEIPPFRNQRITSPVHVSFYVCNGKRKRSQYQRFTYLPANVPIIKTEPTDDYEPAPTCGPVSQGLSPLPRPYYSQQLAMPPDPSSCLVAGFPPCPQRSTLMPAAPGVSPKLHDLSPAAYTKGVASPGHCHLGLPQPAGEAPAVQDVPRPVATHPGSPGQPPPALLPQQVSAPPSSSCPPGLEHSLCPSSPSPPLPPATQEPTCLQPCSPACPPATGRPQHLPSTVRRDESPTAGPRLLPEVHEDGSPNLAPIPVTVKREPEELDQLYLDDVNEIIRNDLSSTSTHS
inactive: erlotinib -0.002 | [1] -0.431 | [2] 0.045 | [3] -0.04 | [4] -0.02 | [5] 0.065 | [6] 0.009 | [7] 0.044 | [8] 0.092 | IRAK-1-4 Inhibitor I 0.077

NOSTRIN (UniProt Q8IVI9)
inactive: erlotinib -0.031 | [1] 0.032 | [2] 0.132 | [3] 0.072 | [4] -0.008 | [5] -0.013 | [6] 0.07 | [7] -0.055 | [8] -0.065 | IRAK-1-4 Inhibitor I 0.001

MT-ATP8 (UniProt P03928)
UniProt P03928, sequence (P03928 whole entry, looked up): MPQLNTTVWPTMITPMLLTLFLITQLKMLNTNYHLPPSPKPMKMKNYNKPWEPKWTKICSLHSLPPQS
inactive: erlotinib 0.069 | [1] 0.006 | [2] -0.006 | [3] -0.041 | [4] 0.103 | [5] -0.103 | [6] -0.062 | [7] 0.116 | [8] 0.068 | IRAK-1-4 Inhibitor I 0.033

NEDD8 (UniProt Q15843)
UniProt Q15843, sequence (Q15843 whole entry, looked up): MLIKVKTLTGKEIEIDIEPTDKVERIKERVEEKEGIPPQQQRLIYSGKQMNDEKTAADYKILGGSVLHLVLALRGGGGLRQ
inactive: erlotinib 0.018 | [1] -0.019 | [2] 0 | [3] 0.031 | [4] -0.047 | [5] 0.011 | [6] -0.053 | [7] 0.026 | [8] 0.07 | IRAK-1-4 Inhibitor I 0

NEK9 (UniProt Q8TD19)
UniProt Q8TD19, sequence (Q8TD19 whole entry, looked up): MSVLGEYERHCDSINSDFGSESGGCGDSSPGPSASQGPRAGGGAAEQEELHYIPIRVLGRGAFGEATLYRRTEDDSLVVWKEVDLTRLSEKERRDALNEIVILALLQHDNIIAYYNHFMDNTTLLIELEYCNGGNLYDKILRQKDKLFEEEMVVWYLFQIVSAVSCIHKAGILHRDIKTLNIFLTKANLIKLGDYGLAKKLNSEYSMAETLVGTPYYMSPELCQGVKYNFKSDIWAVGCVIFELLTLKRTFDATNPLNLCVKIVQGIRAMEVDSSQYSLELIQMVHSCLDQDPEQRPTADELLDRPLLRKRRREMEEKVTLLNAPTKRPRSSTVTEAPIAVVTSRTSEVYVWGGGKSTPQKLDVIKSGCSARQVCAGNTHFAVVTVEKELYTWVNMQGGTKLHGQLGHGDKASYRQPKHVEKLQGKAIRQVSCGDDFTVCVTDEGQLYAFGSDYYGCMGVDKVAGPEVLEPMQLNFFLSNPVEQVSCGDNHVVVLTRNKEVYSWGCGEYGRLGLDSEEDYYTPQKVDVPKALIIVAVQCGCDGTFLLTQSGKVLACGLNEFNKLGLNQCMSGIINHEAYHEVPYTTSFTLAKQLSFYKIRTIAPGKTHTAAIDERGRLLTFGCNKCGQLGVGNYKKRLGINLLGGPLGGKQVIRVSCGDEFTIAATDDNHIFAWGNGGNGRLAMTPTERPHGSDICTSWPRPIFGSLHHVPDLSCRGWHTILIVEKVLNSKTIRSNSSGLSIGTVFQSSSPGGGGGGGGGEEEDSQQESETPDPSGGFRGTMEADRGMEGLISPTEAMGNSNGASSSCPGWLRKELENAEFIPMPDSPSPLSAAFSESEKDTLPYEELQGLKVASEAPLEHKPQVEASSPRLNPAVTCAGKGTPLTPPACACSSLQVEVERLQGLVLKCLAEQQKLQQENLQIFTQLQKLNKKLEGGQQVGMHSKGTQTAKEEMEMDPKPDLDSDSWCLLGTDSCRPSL
inactive: erlotinib -0.008 | [1] 0.038 | [2] -0.028 | [3] -0.022 | [4] -0.021 | [5] -0.013 | [6] 0.154 | [7] 0.083 | [8] -0.009 | IRAK-1-4 Inhibitor I 0.142

NUDT4 (UniProt Q9NZJ9)
UniProt Q9NZJ9, sequence (Q9NZJ9 whole entry, looked up): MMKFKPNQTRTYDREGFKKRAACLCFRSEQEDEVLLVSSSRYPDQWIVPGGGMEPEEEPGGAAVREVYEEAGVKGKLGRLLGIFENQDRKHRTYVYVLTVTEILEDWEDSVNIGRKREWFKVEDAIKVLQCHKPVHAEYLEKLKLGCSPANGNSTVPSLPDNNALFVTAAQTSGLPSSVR
inactive: erlotinib -0.043 | [1] 0.233 | [2] -0.022 | [3] 0.07 | [4] -0.055 | [5] -0.009 | [6] 0.039 | [7] 0.059 | [8] 0.026 | IRAK-1-4 Inhibitor I -0.026

NUMB (UniProt P49757)
UniProt P49757, sequence (P49757 whole entry, looked up): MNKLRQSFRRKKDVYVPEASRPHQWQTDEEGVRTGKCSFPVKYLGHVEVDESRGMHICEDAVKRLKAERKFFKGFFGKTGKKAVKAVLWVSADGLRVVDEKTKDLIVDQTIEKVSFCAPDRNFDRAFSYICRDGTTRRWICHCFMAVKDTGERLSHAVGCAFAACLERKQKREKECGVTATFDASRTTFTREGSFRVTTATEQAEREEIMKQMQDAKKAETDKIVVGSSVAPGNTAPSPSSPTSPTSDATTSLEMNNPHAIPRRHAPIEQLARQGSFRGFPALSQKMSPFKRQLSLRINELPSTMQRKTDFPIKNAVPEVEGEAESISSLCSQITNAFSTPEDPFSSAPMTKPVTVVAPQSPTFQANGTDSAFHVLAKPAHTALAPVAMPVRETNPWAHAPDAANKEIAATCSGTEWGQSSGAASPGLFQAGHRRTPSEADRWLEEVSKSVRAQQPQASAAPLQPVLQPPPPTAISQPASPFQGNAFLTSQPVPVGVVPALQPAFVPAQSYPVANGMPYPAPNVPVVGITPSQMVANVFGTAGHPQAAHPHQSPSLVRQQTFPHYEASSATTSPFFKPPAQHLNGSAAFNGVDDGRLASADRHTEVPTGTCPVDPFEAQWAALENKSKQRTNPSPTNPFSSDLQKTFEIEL
inactive: erlotinib -0.029 | [1] 0.01 | [2] 0.044 | [3] -0.052 | [4] -0.009 | [5] -0.009 | [6] -0.029 | [7] -0.107 | [8] -0.043 | IRAK-1-4 Inhibitor I 0.022

NIPSNAP3A (UniProt Q9UFN0)
inactive: erlotinib 0.008 | [1] -0.014 | [2] 0.062 | [3] -0.03 | [4] 0.012 | [5] 0.003 | [6] 0.015 | [7] -0.012 | [8] 0.002 | IRAK-1-4 Inhibitor I 0.015

NAA35 (UniProt Q5VZE5)
inactive: erlotinib 0.017 | [1] 0.054 | [2] -0.023 | [3] 0.115 | [4] 0.021 | [5] 0.01 | [6] -0.002 | [7] -0.026 | [8] -0.025 | IRAK-1-4 Inhibitor I 0.013

NTPCR (UniProt Q9BSD7)
UniProt Q9BSD7, sequence (Q9BSD7 whole entry, looked up): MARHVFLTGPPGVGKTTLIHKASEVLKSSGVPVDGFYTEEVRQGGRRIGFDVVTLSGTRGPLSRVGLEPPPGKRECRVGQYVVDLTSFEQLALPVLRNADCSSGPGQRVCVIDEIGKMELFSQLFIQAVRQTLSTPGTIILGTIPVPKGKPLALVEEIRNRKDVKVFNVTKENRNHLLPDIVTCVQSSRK
inactive: erlotinib 0.015 | [1] -0.263 | [2] -0.007 | [3] 0.065 | [4] 0.031 | [5] 0.018 | [6] -0.045 | [7] 0.025 | [8] 0.046 | IRAK-1-4 Inhibitor I -0.011

OCRL (UniProt Q01968)
inactive: erlotinib -0.057 | [1] -0.031 | [2] 0.04 | [3] 0.085 | [4] -0.012 | [5] 0.054 | [6] -0.1 | [7] 0.02 | [8] 0.055 | IRAK-1-4 Inhibitor I 0.068

NAT1 (UniProt P18440)
active: [6] 0.528
inactive: erlotinib 0.001 | [1] -0.011 | [2] -0.007 | [3] -0.136 | [4] -0.015 | [5] -0.011 | [7] -0.021 | [8] 0.035 | IRAK-1-4 Inhibitor I -0.013

N6AMT1 (UniProt Q9Y5N5)
inactive: erlotinib 0.022 | [1] -0.053 | [2] -0.082 | [3] 0.02 | [4] -0.097 | [5] 0.013 | [6] -0.272 | [7] 0.005 | [8] -0.013 | IRAK-1-4 Inhibitor I -0.022

NCAPD3 (UniProt P42695)
inactive: erlotinib 0.023 | [1] 0.021 | [2] -0.012 | [3] 0.006 | [4] -0.003 | [5] 0.012 | [6] -0.043 | [7] -0.004 | [8] 0.042 | IRAK-1-4 Inhibitor I 0.03

NPTN (UniProt Q9Y639)
inactive: erlotinib -0.047 | [1] -0.02 | [2] -0.056 | [4] 0.008 | [5] 0.048 | [6] 0.17 | [7] -0.003 | [8] 0.007 | IRAK-1-4 Inhibitor I 0.064
active: [3] -0.421

NUDT4 isoform 2 (UniProt Q9NZJ9)
inactive: erlotinib 0.023 | [1] 0.015 | [2] 0.05 | [3] -0.048 | [4] 0.015 | [5] -0.007 | [6] -0.005 | [7] -0.069 | [8] 0.032 | IRAK-1-4 Inhibitor I -0.006

MYD88 isoform 6 (UniProt Q99836)
inactive: erlotinib -0.066 | [1] 0.007 | [2] -0.011 | [3] -0.019 | [4] -0.019 | [5] -0.015 | [6] -0.025 | [7] 0.032 | [8] -0.067 | IRAK-1-4 Inhibitor I 0.004

NOSIP (UniProt Q9Y314)
inactive: erlotinib 0.012 | [1] -0.001 | [2] 0.023 | [3] 0.022 | [4] 0.011 | [5] 0.025 | [6] -0.019 | [7] 0.003 | [8] 0.022 | IRAK-1-4 Inhibitor I 0.01

MSH6 (UniProt P52701)
UniProt P52701, sequence (P52701 whole entry, looked up): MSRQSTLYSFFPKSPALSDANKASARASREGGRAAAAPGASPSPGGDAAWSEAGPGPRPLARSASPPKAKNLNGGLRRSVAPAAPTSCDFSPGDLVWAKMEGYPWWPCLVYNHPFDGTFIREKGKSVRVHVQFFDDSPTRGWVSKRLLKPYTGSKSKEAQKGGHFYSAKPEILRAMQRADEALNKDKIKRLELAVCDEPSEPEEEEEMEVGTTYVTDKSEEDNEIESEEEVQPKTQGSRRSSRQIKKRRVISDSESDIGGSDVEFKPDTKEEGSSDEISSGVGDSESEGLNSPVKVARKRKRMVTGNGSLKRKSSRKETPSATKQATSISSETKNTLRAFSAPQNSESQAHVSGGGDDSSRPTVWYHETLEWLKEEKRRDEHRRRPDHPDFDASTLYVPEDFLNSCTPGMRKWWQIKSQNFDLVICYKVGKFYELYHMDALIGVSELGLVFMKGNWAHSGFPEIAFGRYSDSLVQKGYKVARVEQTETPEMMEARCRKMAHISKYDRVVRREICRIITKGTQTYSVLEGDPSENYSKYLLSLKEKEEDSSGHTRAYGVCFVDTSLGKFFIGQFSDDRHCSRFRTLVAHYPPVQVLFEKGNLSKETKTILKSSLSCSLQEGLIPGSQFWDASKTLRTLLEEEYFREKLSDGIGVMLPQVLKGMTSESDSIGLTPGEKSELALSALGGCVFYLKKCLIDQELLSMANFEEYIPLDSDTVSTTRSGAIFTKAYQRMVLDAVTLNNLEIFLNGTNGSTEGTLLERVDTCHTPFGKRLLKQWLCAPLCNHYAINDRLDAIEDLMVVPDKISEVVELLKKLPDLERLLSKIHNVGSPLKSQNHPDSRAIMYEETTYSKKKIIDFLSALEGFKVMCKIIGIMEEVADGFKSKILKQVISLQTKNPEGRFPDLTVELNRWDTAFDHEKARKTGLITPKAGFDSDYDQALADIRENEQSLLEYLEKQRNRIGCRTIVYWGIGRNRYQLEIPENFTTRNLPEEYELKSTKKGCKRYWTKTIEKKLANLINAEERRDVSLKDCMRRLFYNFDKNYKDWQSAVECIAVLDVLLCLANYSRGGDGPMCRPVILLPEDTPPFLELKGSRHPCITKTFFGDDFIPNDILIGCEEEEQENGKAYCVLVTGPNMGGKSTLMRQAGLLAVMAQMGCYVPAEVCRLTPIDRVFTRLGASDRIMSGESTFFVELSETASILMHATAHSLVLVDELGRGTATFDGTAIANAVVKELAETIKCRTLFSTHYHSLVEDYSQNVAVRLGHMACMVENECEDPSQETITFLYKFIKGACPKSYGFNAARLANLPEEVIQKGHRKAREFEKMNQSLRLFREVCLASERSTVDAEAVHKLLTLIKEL
inactive: erlotinib 0.011 | [1] 0.03 | [2] -0.023 | [3] 0.031 | [4] 0.041 | [5] 0.008 | [6] -0.025 | [7] 0 | [8] -0.014 | IRAK-1-4 Inhibitor I -0.008

NMT1 (UniProt P30419)
UniProt P30419, sequence (P30419 whole entry, looked up): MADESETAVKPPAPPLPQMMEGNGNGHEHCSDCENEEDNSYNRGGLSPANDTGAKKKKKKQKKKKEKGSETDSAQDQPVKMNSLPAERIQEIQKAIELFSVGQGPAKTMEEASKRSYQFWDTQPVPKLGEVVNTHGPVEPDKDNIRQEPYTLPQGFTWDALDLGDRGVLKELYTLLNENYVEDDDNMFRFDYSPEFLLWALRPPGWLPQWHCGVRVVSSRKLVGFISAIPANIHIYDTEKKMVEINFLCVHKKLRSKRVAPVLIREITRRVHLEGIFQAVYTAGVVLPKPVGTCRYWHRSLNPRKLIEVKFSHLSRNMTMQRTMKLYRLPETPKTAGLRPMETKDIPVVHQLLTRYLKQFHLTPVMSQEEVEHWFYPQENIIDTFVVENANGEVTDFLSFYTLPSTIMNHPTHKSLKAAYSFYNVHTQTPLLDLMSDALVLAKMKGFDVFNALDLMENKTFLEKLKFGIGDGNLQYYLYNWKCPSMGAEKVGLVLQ
inactive: erlotinib -0.027 | [1] -0.147 | [2] 0.15 | [3] 0.019 | [4] -0.021 | [5] -0.024 | [6] 0.062 | [7] -0.012 | [8] -0.165 | IRAK-1-4 Inhibitor I -0.027
